Bioassay records from PubChem BioAssay.
GPR151 activ: activates the human receptor GPR151 | actives 1% (n = 650,000) | AID 1508602 | Q8TDV0 | PathHunter beta-arrestin GPR151 cells, luminescence | activation, % at 11.2 µM; in the data active means activation above about 4.9%
Target sequence (Q8TDV0 whole entry, looked up): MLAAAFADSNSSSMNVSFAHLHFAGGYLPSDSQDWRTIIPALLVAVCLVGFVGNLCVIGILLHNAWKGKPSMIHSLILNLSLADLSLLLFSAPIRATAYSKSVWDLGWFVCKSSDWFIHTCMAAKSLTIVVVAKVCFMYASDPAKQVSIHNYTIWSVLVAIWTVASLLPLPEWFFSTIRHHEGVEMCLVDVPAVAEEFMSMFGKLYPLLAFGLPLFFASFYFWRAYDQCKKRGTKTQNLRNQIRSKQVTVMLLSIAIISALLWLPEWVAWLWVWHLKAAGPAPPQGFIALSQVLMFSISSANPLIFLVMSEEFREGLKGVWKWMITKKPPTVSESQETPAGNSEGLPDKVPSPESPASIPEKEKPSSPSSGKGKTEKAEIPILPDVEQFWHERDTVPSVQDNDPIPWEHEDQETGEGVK
MITF inh: blocks human microphthalmia-associated transcription factor. O75030. AlphaScreen MITF homodimerization, bead proximity signal. inhibition, % at 2.6 µM. actives 0.91% (n = 650,000). AID 1259374; in the data active means inhibition above about 50%
FBW7 activator: activators of human E3 ligase FBW7; Q969H0; AlphaScreen FBW7–phospho-cyclin E peptide binding, activator screen; normalized activity (activation), % at 26.1 µM; actives 0.13% (n = 650,000); AID 1259310; in the data active means normalized activity above about 1.9%;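 further: purified mutant Fbw7 with reduced substrate affinity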
TEAD-YAP block: TEAD-YAP interaction inhibition; HEK-TIYL cells, TEAD-Gal4/YAP UAS-luciferase luminescence; inhibition, % at 9.12 µM; actives 1.4% (n = 640,000); in the data active means inhibition above about 32%
GPR151 conf act: confirmation of human GPR151 activators; AID 1508609; 6,700 tested, under 10 active; GPR151 PathHunter beta-arrestin cells, luminescence, 90 min; % of EA-reagent control over plate median; activation, % at 11.2 µM; shares compounds with GPR151 activ;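 active means mean percent activation across replicates above the confirmation screen cutoff of 4.91%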
GPR119 ag: GPR119 activation, counter-screen for GPR151 activators; shares compounds with GPR151 activ; activation, % at 11.2 µM; actives 0.3% (n = 6,700); GPR119 PathHunter beta-arrestin cells, luminescence, 90 min; 0 = compound-well median, 100 = enzyme-acceptor control; AID 1508611;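 active means mean percent activation in the counterscreen above 29.09%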;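 further: counterscreen on off-target GPR119 to flag nonselective hits from the GPR151 activator screen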
Large screens that a line does not name were inactive (follow-up assays come after a bar, where shown). The list is not random: actives were taken first. Their share in the collection is about 3.4%.

CCCNC(=O)C1CCN(C(=O)N2CC(C)Oc3ccc(Cl)cc32)CC1 (stereo unspecified)	GPR151 activ 11 | GPR151 conf act inactive | GPR119 ag inactive
CCCc1cc(=O)oc2c(C)c(OCC(=O)N(C)C)ccc12	none
CN(Cc1ccccc1)C(=O)C1CCN(S(=O)(=O)c2ccc3c(c2)OCC(=O)N3)CC1	GPR151 activ 6.7 | GPR151 conf act inactive | GPR119 ag inactive
Ic1ccc(Nc2nc3nonc3nc2N2CCOCC2)cc1	none
Cc1ccccc1OCC(=O)NC1CCCCC1	none
Cc1cc(NCc2ccccc2)n2ncnc2n1	none
CCOc1ccc(/C=C2\SC(=S)N(C(C)C(=O)O)C2=O)cc1 (stereo unspecified)	GPR151 activ 11 | GPR151 conf act inactive | GPR119 ag inactive
Cc1ccc(S(=O)(=O)Nc2ccc(Cl)cc2C(=O)N2CCN(S(=O)(=O)c3ccc(Cl)cc3)CC2)cc1	none
CC1CCN(S(=O)(=O)c2ccc(C(=O)Nc3nc(-c4ccncc4)cs3)cc2)CC1	GPR151 activ 4.9 | GPR151 conf act inactive | GPR119 ag inactive
CSc1ccc(C=C2C(=O)c3ccccc3C2=O)cc1	none
Cc1cc(OCC(O)CNC2CCCC2)ccc1C(C)C (stereo unspecified)	none
COCCNC(=O)c1c(N)n(CCc2ccc(OC)c(OC)c2)c2nc3ccccc3nc12	GPR151 activ 10 | GPR151 conf act inactive | GPR119 ag inactive
Cc1cccc(Nc2nc3nonc3n3cnnc23)c1C	GPR151 activ 5.8 | GPR151 conf act inactive | GPR119 ag inactive
COCCNc1cc(-c2ccncc2)nc(-c2ccccn2)n1	none
Cn1cc(-c2cnc3c(n2)[nH]c(=O)n3CC2CC2)cn1	GPR151 activ 7.7 | GPR151 conf act inactive | GPR119 ag inactive
COCCOC(=O)c1c(C)oc2c1cc(NS(=O)(=O)c1ccc(Cl)c([N+](=O)[O-])c1)c1ccccc12	none
Cn1c(N)c(C#N)c2nc3ccccc3nc21	none
O=C(NCCCN1CCOCC1)C1CCC(=O)N1C1CCCCC1 (stereo unspecified)	none
COC(=O)C(C)Oc1ccc(/C=C2\Oc3cc(OC)ccc3C2=O)cc1OC (stereo unspecified)	GPR151 activ 8.8 | GPR151 conf act inactive | GPR119 ag inactive
O=C(COc1ccc(Br)cc1)Nc1ccc(Cl)cn1	GPR151 activ 11 | GPR151 conf act inactive | GPR119 ag inactive
N#CC(C#N)=Cc1cn(CC(=O)NC2CCCC2)c2ccccc12	none
Cc1ccc(C(=O)N2CCN(c3ccc([N+](=O)[O-])c(NC4CC4)c3)CC2)cc1	none
O=C(NCc1ccc(N2CCCC2=O)cc1)c1cn(Cc2ccccc2)nn1	GPR151 activ 7.4 | GPR151 conf act inactive | GPR119 ag inactive
CC(=O)Nc1ccc(Nc2nc(Nc3cccc(N(C)C)c3)ncc2C)cc1	GPR151 activ 5.5 | GPR151 conf act inactive | GPR119 ag inactive
CCOC(=O)CNS(=O)(=O)c1cc(-c2nnc(Nc3ccc(OC)c(C(N)=O)c3)c3ccccc23)ccc1C	none
CC(C)N(C(=O)C(F)(F)F)C(C(=O)NC1CCCCC1)c1ccncc1 (stereo unspecified)	GPR151 activ 5.8 | GPR151 conf act inactive | GPR119 ag inactive
COc1cccc(CC2=NOC(C(=O)N3CCC(C(=O)N4CCCC4)CC3)C2)c1 (stereo unspecified)	none
CCc1nccn1S(=O)(=O)c1ccc(OC)c2ccccc12	GPR151 activ 6.8 | GPR151 conf act inactive | GPR119 ag inactive
O=C(c1ccc2ccccc2c1)C1CCCN(C(=O)CCN2Cc3ccccc3C2=O)C1 (stereo unspecified)	none
O=C(c1ccc(-n2cnnn2)cc1)N1CCCc2ccccc21	GPR151 activ 5.0 | GPR151 conf act inactive | GPR119 ag inactive
COc1ccc(C(=O)NC(C)c2nnc(SCC(=O)Nc3ccccc3)n2C)cc1 (stereo unspecified)	GPR151 activ 9.6 | GPR151 conf act inactive | GPR119 ag inactive
